# According to ChEMBL document CHEMBL5606458, “ASAP - ZIKV NS2B-NS3 protease fluorescence single point” (2024):
# The whole screen tested about 2,700 compounds, of which about 160 (5.9%) showed an effect of 50% or more. The full list was thinned out, with strong results kept by preference.
# Biological target: Nonstructural protein 3 (Zika virus) (UniProt A0A024AXB9)
# [1] = PRVABC59, Concentration 50.0 uM, Number of replicates 1.0
# Chain of Nonstructural protein 3 (Zika virus) (A0A024AXB9 as listed by the source): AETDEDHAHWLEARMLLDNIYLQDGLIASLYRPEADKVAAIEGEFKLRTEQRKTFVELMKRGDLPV
compound,measurement,setting,value
Cc1ccc(N)cc1NC(=O)c1ccc2c(c1)CCNCC2,inhibition,"PRVABC59, Concentration 49.95 uM, Number of replicates 2.0, Standard deviation 12.72305005425739 %",-5.44%
same,inhibition,"PRVABC59, Concentration 99.9 uM, Number of replicates 2.0, Standard deviation 9.350903464198954 %",18.5%
CCN1CCN(c2ccc(NC(=O)C3CCN(c4ccc(C=O)cc4)CC3)cc2)CC1,inhibition,[1],54.8%
Cc1ccc2cccc(NC(=O)C3CCN(c4ccc(C=O)cc4)CC3)c2n1,inhibition,[1],60.8%
CN1[C@@H]2CCC[C@H]1C[C@@H](NC(=O)C1CCN(c3ccc(C=O)cc3)CC1)C2,inhibition,[1],43.1%
N#Cc1ccc(NC(=O)C2CCN(c3ccc(C=O)cc3)CC2)cc1Br,inhibition,[1],22.8%
O=Cc1ccc(N2CCC(C(=O)NC[C@@H]3CCCN4CCCC[C@H]34)CC2)cc1,inhibition,[1],36.4%
CCn1ccnc(N2CC[C@H](c3cccc(C#N)c3)C2)c1=O,inhibition,"PRVABC59, Concentration 50.0 uM, Number of replicates 2.0, Standard deviation 16.00595625597801 %",20.3%
same,inhibition,"PRVABC59, Concentration 100.0 uM, Number of replicates 2.0, Standard deviation 3.036416764525631 %",15.1%
same,inhibition,"PRVABC59, Concentration 200.0 uM, Number of replicates 2.0, Standard deviation 6.611719762363672 %",25.1%
CNc1cc(COc2cccnc2F)nc(N2CCNCC2)n1,inhibition,"PRVABC59, Concentration 49.5 uM, Number of replicates 2.0, Standard deviation 2.059359081452019 %",4.89%
same,inhibition,"PRVABC59, Concentration 99.01 uM, Number of replicates 2.0, Standard deviation 2.151250675148563 %",12.3%
same,inhibition,"PRVABC59, Concentration 198.0 uM, Number of replicates 2.0, Standard deviation 2.3891841335084476 %",24%
CCn1ccnc(N2CC[C@H](c3ccc(F)cc3)C2)c1=O,inhibition,"PRVABC59, Concentration 49.5 uM, Number of replicates 2.0, Standard deviation 0.27991239382631117 %",8.78%
same,inhibition,"PRVABC59, Concentration 99.01 uM, Number of replicates 2.0, Standard deviation 0.05869134101275442 %",18.2%
same,inhibition,"PRVABC59, Concentration 198.0 uM, Number of replicates 2.0, Standard deviation 0.2009049231321535 %",32.5%
NC(=O)C1CCN(Cc2c[nH]c3ccccc23)CC1,inhibition,"PRVABC59, Concentration 49.5 uM, Number of replicates 2.0, Standard deviation 3.887096953751933 %",5.72%
same,inhibition,"PRVABC59, Concentration 99.01 uM, Number of replicates 2.0, Standard deviation 2.3727111220616615 %",14.1%
same,inhibition,"PRVABC59, Concentration 198.0 uM, Number of replicates 2.0, Standard deviation 2.367525373820881 %",27.9%
O=C(O)c1ccn(C2CCN(Cc3c[nH]c4ccccc34)CC2)n1,inhibition,"PRVABC59, Concentration 49.5 uM, Number of replicates 2.0, Standard deviation 1.5195725914554161 %",20.5%
same,inhibition,"PRVABC59, Concentration 99.01 uM, Number of replicates 2.0, Standard deviation 1.1461623032421138 %",35.4%
same,inhibition,"PRVABC59, Concentration 198.0 uM, Number of replicates 2.0, Standard deviation 1.0942994260377004 %",52.6%
c1ccc2c(CN3CCC(n4cccn4)CC3)c[nH]c2c1,inhibition,"PRVABC59, Concentration 49.5 uM, Number of replicates 2.0, Standard deviation 0.7832462431332359 %",26.9%
same,inhibition,"PRVABC59, Concentration 99.01 uM, Number of replicates 2.0, Standard deviation 1.440111283496493 %",42.5%
same,inhibition,"PRVABC59, Concentration 198.0 uM, Number of replicates 2.0, Standard deviation 0.6771494756145803 %",60.2%
NC(=O)[C@H]1CCCN(Cc2c[nH]c3ccccc23)C1,inhibition,"PRVABC59, Concentration 49.5 uM, Number of replicates 2.0, Standard deviation 3.1390869089666538 %",3.79%
same,inhibition,"PRVABC59, Concentration 99.01 uM, Number of replicates 2.0, Standard deviation 3.56900861889403 %",10.6%
same,inhibition,"PRVABC59, Concentration 198.0 uM, Number of replicates 2.0, Standard deviation 2.510612912991002 %",20.5%
NC[C@H]1C[C@H](NC(=O)[C@@H](NC(=O)OCc2ccccc2)c2ccc(OCc3ccccc3)cc2)C1,inhibition,"PRVABC59, Concentration 49.5 uM, Number of replicates 2.0, Standard deviation 1.2395145381206512 %",10.3%
same,inhibition,"PRVABC59, Concentration 99.01 uM, Number of replicates 2.0, Standard deviation 2.826506577153246 %",46.7%
same,inhibition,"PRVABC59, Concentration 198.0 uM, Number of replicates 2.0, Standard deviation 0.7649713696189122 %",82.7%
NC[C@H]1C[C@@H](NC(=O)[C@@H](NC(=O)OCc2ccccc2)c2ccc(OCc3ccccc3)cc2)C1,inhibition,"PRVABC59, Concentration 49.5 uM, Number of replicates 2.0, Standard deviation 0.8838686407925086 %",24%
same,inhibition,"PRVABC59, Concentration 99.01 uM, Number of replicates 2.0, Standard deviation 0.4383595932929543 %",66.8%
same,inhibition,"PRVABC59, Concentration 198.0 uM, Number of replicates 2.0, Standard deviation 0.05241044906026695 %",91.6%
COc1cnccc1NC(=O)c1cccn(CC(C)C)c1=O,inhibition,"PRVABC59, Concentration 49.5 uM, Number of replicates 2.0, Standard deviation 2.517858799186995 %",14.1%
same,inhibition,"PRVABC59, Concentration 99.01 uM, Number of replicates 2.0, Standard deviation 2.0130939800794283 %",24.9%
same,inhibition,"PRVABC59, Concentration 198.0 uM, Number of replicates 2.0, Standard deviation 1.1565850502914639 %",38%
O=C1NCc2ccccc2C12CCN(C1CS(=O)(=O)C1)CC2,inhibition,"PRVABC59, Concentration 49.5 uM, Number of replicates 2.0, Standard deviation 2.478163590707131 %",-2.5%
same,inhibition,"PRVABC59, Concentration 99.01 uM, Number of replicates 2.0, Standard deviation 1.6189007436906162 %",-1.76%
same,inhibition,"PRVABC59, Concentration 198.0 uM, Number of replicates 2.0, Standard deviation 2.7604333789428463 %",-2.06%
N#C[C@H](c1c[nH]c2ccccc12)N1CCCCC1,inhibition,"PRVABC59, Concentration 49.5 uM, Number of replicates 2.0, Standard deviation 0.9976655532404076 %",2.57%
same,inhibition,"PRVABC59, Concentration 99.01 uM, Number of replicates 2.0, Standard deviation 2.0662033924754 %",3.53%
same,inhibition,"PRVABC59, Concentration 198.0 uM, Number of replicates 2.0, Standard deviation 2.2933585318984724 %",2.01%
CC(C)(CO)NC(=O)c1cc(Cl)cc(NC(=O)c2cc(Cl)ccc2O)c1,inhibition,"PRVABC59, Concentration 49.5 uM, Number of replicates 2.0, Standard deviation 2.1093755895168673 %",7.55%
same,inhibition,"PRVABC59, Concentration 99.01 uM, Number of replicates 2.0, Standard deviation 4.458409623609473 %",13.5%
same,inhibition,"PRVABC59, Concentration 198.0 uM, Number of replicates 2.0, Standard deviation 1.5634862358558868 %",19.6%
CN(C)Cc1cccc(C(=O)Nc2cc(Cl)cc(C(=O)NC(C)(C)CO)c2)c1,inhibition,"PRVABC59, Concentration 49.5 uM, Number of replicates 2.0, Standard deviation 1.8243044214328226 %",6.06%
same,inhibition,"PRVABC59, Concentration 99.01 uM, Number of replicates 2.0, Standard deviation 1.3712089412013073 %",12.5%
same,inhibition,"PRVABC59, Concentration 198.0 uM, Number of replicates 2.0, Standard deviation 2.8457565601547175 %",22%
CN(C)Cc1ccc(C(=O)Nc2cc(Cl)cc(C(=O)NC(C)(C)CO)c2)[nH]1,inhibition,"PRVABC59, Concentration 49.5 uM, Number of replicates 2.0, Standard deviation 0.7294034755731748 %",25.7%
same,inhibition,"PRVABC59, Concentration 99.01 uM, Number of replicates 2.0, Standard deviation 0.13537432871783928 %",38.6%
same,inhibition,"PRVABC59, Concentration 198.0 uM, Number of replicates 2.0, Standard deviation 2.37813693875156 %",53.1%
O=C(Nc1ccc2c(c1)B(O)OC2)c1cccc(OCc2c(Cl)cccc2Cl)c1,inhibition,"PRVABC59, Concentration 49.5 uM, Number of replicates 2.0, Standard deviation 1.6182218422548027 %",13.7%
same,inhibition,"PRVABC59, Concentration 99.01 uM, Number of replicates 2.0, Standard deviation 3.3767515547267357 %",18.1%
same,inhibition,"PRVABC59, Concentration 198.0 uM, Number of replicates 2.0, Standard deviation 1.8193304189589607 %",26.3%
O=C(c1cc(Cl)ccc1NS(=O)(=O)c1ccc(Oc2ccccc2Cl)cc1)N1CCC[C@H](O)C1,inhibition,"PRVABC59, Concentration 49.5 uM, Number of replicates 2.0, Standard deviation 2.1414055085112063 %",8.55%
same,inhibition,"PRVABC59, Concentration 99.01 uM, Number of replicates 2.0, Standard deviation 0.8713297847731235 %",39.7%
same,inhibition,"PRVABC59, Concentration 198.0 uM, Number of replicates 2.0, Standard deviation 0.024611062132057417 %",79.8%
O=C(c1cc(Cl)ccc1NS(=O)(=O)c1ccc(Oc2ccccc2Cl)cc1)N1CCC[C@@H]1CO,inhibition,"PRVABC59, Concentration 49.5 uM, Number of replicates 2.0, Standard deviation 0.644882859919004 %",6.57%
same,inhibition,"PRVABC59, Concentration 99.01 uM, Number of replicates 2.0, Standard deviation 0.07876403049715877 %",37.2%
same,inhibition,"PRVABC59, Concentration 198.0 uM, Number of replicates 2.0, Standard deviation 0.031176529605690447 %",69.4%
C[C@H]1COCCN1C(=O)c1cc(Cl)ccc1NS(=O)(=O)c1ccc(Oc2ccccc2Cl)cc1,inhibition,"PRVABC59, Concentration 49.5 uM, Number of replicates 2.0, Standard deviation 0.03588483834653944 %",17%
same,inhibition,"PRVABC59, Concentration 99.01 uM, Number of replicates 2.0, Standard deviation 0.6631068200403265 %",40.8%
same,inhibition,"PRVABC59, Concentration 198.0 uM, Number of replicates 2.0, Standard deviation 0.09361590556282165 %",58.7%
O=C(c1cc(Cl)ccc1NS(=O)(=O)c1ccc(Oc2ccccc2Cl)cc1)N1CCCC1,inhibition,"PRVABC59, Concentration 49.5 uM, Number of replicates 2.0, Standard deviation 2.8745469037851152 %",9.57%
same,inhibition,"PRVABC59, Concentration 99.01 uM, Number of replicates 2.0, Standard deviation 3.402955430557717 %",14.4%
same,inhibition,"PRVABC59, Concentration 198.0 uM, Number of replicates 2.0, Standard deviation 3.9207965622968795 %",20%
CC[C@H]1CCN(C(=O)c2cc(Cl)ccc2NS(=O)(=O)c2ccc(Oc3ccccc3Cl)cc2)C1,inhibition,"PRVABC59, Concentration 49.5 uM, Number of replicates 2.0, Standard deviation 0.8056939918249262 %",9.4%
same,inhibition,"PRVABC59, Concentration 99.01 uM, Number of replicates 2.0, Standard deviation 0.9468131045821944 %",15.3%
same,inhibition,"PRVABC59, Concentration 198.0 uM, Number of replicates 2.0, Standard deviation 0.6022197968075486 %",23.5%
C[C@@H](NC(=O)c1cc(Cl)ccc1NS(=O)(=O)c1ccc(Oc2ccccc2Cl)cc1)[C@H]1CCCO1,inhibition,"PRVABC59, Concentration 49.5 uM, Number of replicates 2.0, Standard deviation 0.31998022259385983 %",30.9%
same,inhibition,"PRVABC59, Concentration 99.01 uM, Number of replicates 2.0, Standard deviation 0.2133183501303701 %",35.1%
same,inhibition,"PRVABC59, Concentration 198.0 uM, Number of replicates 2.0, Standard deviation 0.1263515313886271 %",23.8%
O=C(NC[C@H]1CCOC1)c1cc(Cl)ccc1NS(=O)(=O)c1ccc(Oc2ccccc2Cl)cc1,inhibition,"PRVABC59, Concentration 49.5 uM, Number of replicates 2.0, Standard deviation 4.1620208465884945 %",16.4%
same,inhibition,"PRVABC59, Concentration 99.01 uM, Number of replicates 2.0, Standard deviation 1.5720504754733005 %",31.6%
same,inhibition,"PRVABC59, Concentration 198.0 uM, Number of replicates 2.0, Standard deviation 3.020626194849933 %",23.3%
O=C(c1cc(Cl)ccc1NS(=O)(=O)c1ccc(Oc2ccccc2Cl)cc1)N1CC[C@H](CO)C1,inhibition,"PRVABC59, Concentration 49.5 uM, Number of replicates 2.0, Standard deviation 0.6366783858004793 %",4.61%
same,inhibition,"PRVABC59, Concentration 99.01 uM, Number of replicates 2.0, Standard deviation 1.3685297503351668 %",11.5%
same,inhibition,"PRVABC59, Concentration 198.0 uM, Number of replicates 2.0, Standard deviation 0.3954655654516591 %",72.9%
O=C(NC[C@H]1CCCO1)c1cc(Cl)ccc1NS(=O)(=O)c1ccc(Oc2ccccc2Cl)cc1,inhibition,"PRVABC59, Concentration 49.5 uM, Number of replicates 2.0, Standard deviation 0.526737151348054 %",37%
same,inhibition,"PRVABC59, Concentration 99.01 uM, Number of replicates 2.0, Standard deviation 0.29372509619508946 %",35.9%
same,inhibition,"PRVABC59, Concentration 198.0 uM, Number of replicates 2.0, Standard deviation 0.7843616173322282 %",19.9%
